Consider four molecules from PubChem BioAssay.

The test system of experiment [1] is Wnt5a (protein binding on small-molecule microarray). The experiment can be described thus: Wnt5a binders on small-molecule microarray, primary screen, biophysical, 635/667 nm fluorescence (AID 1142).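 Further: fluorescence read at 667 nm with signal to noise per printed feature.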 The conditions noted are these: 635 nm fluorescence, higher = more signal.
Experiment [2] can be described thus: cell viability in Huh7 cells, primary screen, cytotoxicity control for HCV replication inhibitor project, CellTiter-Glo luminescence, basal, 48 h (AID 1143).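 Further: Huh7 hepatoma cells carrying a hepatitis C replication reporter with no stimulus; test concentration not given here.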 The conditions noted are these: Huh7 HCV replicon, higher = more signal, called active from +8 up or from −8 down. A general note: Cellular ATP, detected with luciferase, serves as a proxy for viable cell number.

Experiment [3] can be described thus: P. aeruginosa biofilm formation inhibitors, primary screen, PAO1 strain, BacTiter-Glo luminescence, LB-PBS (AID 1144). As to conditions: 12 h, higher = more signal.
The nature of experiment [4]: CREB reporter modulators without forskolin, primary screen, cell-based, PC12, CRE-LacZ reporter, unstimulated (AID 1145). The conditions noted are these: no forskolin, luminescence, 4.5 h, higher = more signal, called active from +8 up or from −8 down.
Experiment [5] can be described thus: CREB reporter modulators under forskolin, primary screen, cell-based, PC12, CRE-LacZ reporter, forskolin-stimulated (AID 1146).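 Further: PC12 cells with 6xCRE LacZ reporter stimulated by forskolin 10 µM; beta-galactosidase reporter signal reflecting CREB driven transcription.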 The conditions noted are these: luminescence, 4.5 h, higher = more signal, called active from +8 up or from −8 down.
Experiment [6] concerns the target Streptavidin (Streptomyces avidinii) (UniProt P22629). The experiment can be described thus: streptavidin binders on small-molecule microarray, primary screen, artefact control for SMM compound annotation, biophysical, 635/667 nm fluorescence (AID 1147).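 Further: signal reflects streptavidin binding to arrayed compounds as a control protein.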 The conditions noted are these: streptavidin binding, higher = more signal.
Experiment [7] in a line: small-molecule binders of probe aInhba, primary screen, biochemical, small-molecule microarray, 635/667 nm fluorescence (AID 1148).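 Further: score merges 667nm spot fluorescence with signal-to-noise for antibody binding to printed compounds.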 The conditions noted are these: higher = more signal.
Experiment [8] concerns the target Torsin-1A (Homo sapiens) (UniProt O14656). The experiment is described as follows: torsin A binders from cell lysate, primary screen, small-molecule microarray, wild-type, 635/667 nm (AID 1149). As to conditions: COS7 hTOR1A-WT lysate, 635 nm fluorescence, higher = more signal.
Experiment [9] has the same target. The experiment can be described thus: small-molecule binders of mutant TOR1A in lysate, primary screen, cell lysate, small-molecule microarray, COS7 lysate, 635/667 nm fluorescence (AID 1150).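 Further: score pools 667 nm emission and signal to noise measuring lysate protein binding.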 The conditions noted are these: COS7 hTOR1A mutant lysate, 635 nm fluorescence, higher = more signal.
For experiment [10], the system named is Sonic hedgehog protein (Shh). The experiment is described as follows: small-molecule binders of Shh protein, primary screen, biochemical, small-molecule microarray, 635/667 nm fluorescence (AID 1151).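 Further: Shh protein binding to compounds spotted on small-molecule microarray slides; score combines spot fluorescence intensity with signal-to-noise across triplicate slides.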 As to conditions: small-molecule microarray binding, 635 nm fluorescence; higher = more signal.
Experiment [11] is described as follows: E. coli DRC41 culture turbidity changes, primary screen, E. coli filamentation inducer project, strain DRC41, OD650, 48 h (AID 1152).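 Further: E. coli MC1000 strain DRC41 lacking acrAB efflux pump and sulA.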 As to conditions: E. coli DRC41 (acrAB sulA), higher = more signal, called active from +8 up or from −8 down.
A short description of experiment [12]: small-molecule binders of probe aLefty1, primary screen, biochemical, small-molecule microarray, 635/667 nm fluorescence (AID 1153).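 Further: score merges spot fluorescence with signal-to-noise ratio from the scanned slide images.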 As to conditions: higher = more signal.
Experiment [13] can be described thus: PSAC antagonists in infected red cells, primary screen, cell-based, P. falciparum Indochina, OD700, 1 h (AID 1154). As to conditions: P. falciparum Indochina infected RBC osmotic lysis, higher = more signal, called active from +8 up or from −8 down.
A short description of experiment [14]: PSAC antagonists in infected red cells, primary screen, cell-based, P. falciparum Indochina, OD700, 2 h (AID 1155).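 Further: lysis reports solute entry through the parasite surface anion channel PSAC; channel blockers reduce lysis of infected cells.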 As to conditions: P. falciparum Indochina infected erythrocytes, osmotic lysis OD700; higher = more signal, called active from +8 up or from −8 down.
Experiment [15] is described as follows: osmotic lysis modulators in infected erythrocytes, primary screen, PSAC antagonist project, cell-based, P. falciparum Indochina, OD700, 3 h (AID 1156). As to conditions: higher = more signal, called active from +8 up or from −8 down.
Experiment [16] in a line: PSAC antagonists in infected red cells, primary screen, cell-based, P. falciparum Indochina, OD700, 18 h (AID 1157). As to conditions: P. falciparum Indochina infected erythrocytes, osmotic lysis OD700, 18 h; higher = more signal, called active from +8 up or from −8 down.
Experiment [17] can be described thus: modulators of S6 phosphorylation in cells, primary screen, cell-based, A549, cytoblot, luminescence, serum-stimulated (AID 1158).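 Further: serum-stimulated A549 lung adenocarcinoma cells; signal is phosphorylated S6 detected by cytoblot immunostaining with HRP secondary.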 The conditions noted are these: A549 phospho-S6 cytoblot, 5 h, higher = more signal.
In experiment [18] the target is NADPH oxidase 2 (Homo sapiens) (UniProt P04839). The experiment can be described thus: NOX2-dependent H2O2 signal modulators, primary screen, NOX inhibitor project, cell-based, HEK293-NOX2, PMA-stimulated, Amplex Red fluorescence (AID 1159). Further: test concentration not given here. The conditions noted are these: 45 min, higher = more signal, called active from +8 up or from −8 down.
NADPH oxidase 2 (Homo sapiens), sequence (P04839 whole entry, looked up): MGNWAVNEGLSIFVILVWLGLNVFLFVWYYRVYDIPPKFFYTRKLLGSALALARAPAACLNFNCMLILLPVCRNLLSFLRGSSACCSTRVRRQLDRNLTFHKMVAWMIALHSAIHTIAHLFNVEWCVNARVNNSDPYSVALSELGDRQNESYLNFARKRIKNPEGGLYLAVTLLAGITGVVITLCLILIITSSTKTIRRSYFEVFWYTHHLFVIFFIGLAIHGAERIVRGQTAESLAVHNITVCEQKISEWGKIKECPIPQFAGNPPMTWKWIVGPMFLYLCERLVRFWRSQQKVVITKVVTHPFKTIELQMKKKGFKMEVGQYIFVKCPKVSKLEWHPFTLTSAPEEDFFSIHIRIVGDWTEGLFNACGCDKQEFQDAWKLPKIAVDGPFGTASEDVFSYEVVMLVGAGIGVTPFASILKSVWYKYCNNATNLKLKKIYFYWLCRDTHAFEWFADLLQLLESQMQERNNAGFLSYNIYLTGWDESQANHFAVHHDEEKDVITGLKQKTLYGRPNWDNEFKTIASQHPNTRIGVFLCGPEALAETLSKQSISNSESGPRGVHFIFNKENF
For experiment [19], the target named is NADPH oxidase 4 (Homo sapiens) (UniProt Q9NPH5). The experiment is described as follows: NOX4-dependent H2O2 signal modulators, primary screen, NOX inhibitor project, cell-based, HEK293-NOX4, tetracycline-induced, Amplex Red fluorescence (AID 1160). As to conditions: 45 min, higher = more signal, called active from +8 up or from −8 down.
NADPH oxidase 4 (Homo sapiens), sequence (Q9NPH5 whole entry, looked up): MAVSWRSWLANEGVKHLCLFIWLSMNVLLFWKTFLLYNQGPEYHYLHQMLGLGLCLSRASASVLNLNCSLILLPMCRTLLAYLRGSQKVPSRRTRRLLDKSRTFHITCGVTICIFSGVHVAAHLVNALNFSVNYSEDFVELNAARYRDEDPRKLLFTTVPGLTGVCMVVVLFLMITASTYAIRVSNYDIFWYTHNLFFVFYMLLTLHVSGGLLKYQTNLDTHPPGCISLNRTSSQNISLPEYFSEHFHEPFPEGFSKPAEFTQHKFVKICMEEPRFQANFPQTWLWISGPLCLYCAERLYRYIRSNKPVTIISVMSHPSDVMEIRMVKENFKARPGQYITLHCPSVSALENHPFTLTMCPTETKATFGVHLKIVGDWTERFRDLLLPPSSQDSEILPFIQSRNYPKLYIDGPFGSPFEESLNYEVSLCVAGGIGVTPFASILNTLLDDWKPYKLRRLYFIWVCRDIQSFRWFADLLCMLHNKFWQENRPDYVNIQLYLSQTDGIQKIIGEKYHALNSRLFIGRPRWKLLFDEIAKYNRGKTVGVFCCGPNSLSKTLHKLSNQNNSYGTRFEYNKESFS
Experiment [20] addresses NADPH oxidase 5 (Homo sapiens) (UniProt Q96PH1). The experiment can be described thus: NOX5-dependent H2O2 signal modulators, primary screen, NOX inhibitor project, cell-based, HEK293-NOX5, Amplex Red fluorescence (AID 1161). As to conditions: HEK293-NOX5, ionomycin, 45 min, higher = more signal.

Calls of active or inactive are those of the source. Unless noted, how the calls were made is not given here.

Torsin-1A (Homo sapiens), sequence (O14656 whole entry, looked up): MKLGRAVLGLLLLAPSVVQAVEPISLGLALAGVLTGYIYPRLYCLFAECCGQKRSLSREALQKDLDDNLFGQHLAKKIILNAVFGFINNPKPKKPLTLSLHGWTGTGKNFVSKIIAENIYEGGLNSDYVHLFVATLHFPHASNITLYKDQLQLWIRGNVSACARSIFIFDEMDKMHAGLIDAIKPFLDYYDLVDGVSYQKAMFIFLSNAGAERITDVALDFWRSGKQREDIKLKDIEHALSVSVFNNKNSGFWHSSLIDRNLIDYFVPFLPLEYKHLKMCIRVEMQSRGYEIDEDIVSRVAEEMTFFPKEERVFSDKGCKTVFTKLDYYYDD
NADPH oxidase 5 (Homo sapiens), sequence (Q96PH1 whole entry, looked up): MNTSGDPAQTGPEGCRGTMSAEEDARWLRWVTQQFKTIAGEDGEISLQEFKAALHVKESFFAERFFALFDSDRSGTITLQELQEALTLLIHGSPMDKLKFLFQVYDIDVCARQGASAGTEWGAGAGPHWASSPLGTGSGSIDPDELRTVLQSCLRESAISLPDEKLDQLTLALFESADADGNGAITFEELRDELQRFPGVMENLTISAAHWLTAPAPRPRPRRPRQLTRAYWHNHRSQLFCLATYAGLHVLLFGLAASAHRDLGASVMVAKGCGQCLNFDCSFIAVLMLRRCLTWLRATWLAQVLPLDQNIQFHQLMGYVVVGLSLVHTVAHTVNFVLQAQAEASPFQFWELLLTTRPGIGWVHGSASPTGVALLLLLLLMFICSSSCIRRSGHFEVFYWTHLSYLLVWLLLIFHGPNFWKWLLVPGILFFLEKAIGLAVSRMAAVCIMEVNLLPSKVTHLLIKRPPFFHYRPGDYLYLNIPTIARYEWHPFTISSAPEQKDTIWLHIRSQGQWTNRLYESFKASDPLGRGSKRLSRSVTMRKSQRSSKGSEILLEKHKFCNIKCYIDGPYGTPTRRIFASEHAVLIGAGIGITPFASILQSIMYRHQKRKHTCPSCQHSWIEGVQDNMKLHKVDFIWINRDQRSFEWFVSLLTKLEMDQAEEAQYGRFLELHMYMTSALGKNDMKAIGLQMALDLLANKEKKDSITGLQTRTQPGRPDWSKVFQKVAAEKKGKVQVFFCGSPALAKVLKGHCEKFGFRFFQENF
Streptavidin (Streptomyces avidinii), sequence (P22629 whole entry, looked up): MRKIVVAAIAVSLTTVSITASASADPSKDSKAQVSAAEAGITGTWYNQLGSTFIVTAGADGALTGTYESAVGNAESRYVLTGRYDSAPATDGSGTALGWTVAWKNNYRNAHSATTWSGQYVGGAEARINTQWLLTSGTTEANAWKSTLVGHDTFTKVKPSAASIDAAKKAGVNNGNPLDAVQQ

For `CO[C@H]1O[C@H](CO)[C@@H](OC(=O)Nc2ccc3c(c2)OCO3)[C@H](OC(=O)Nc2ccccc2-c2ccccc2)[C@H]1OC(=O)Nc1ccccc1-c1ccccc1`, the composite z-score in [1] turned out to be 1.07; in experiment [6] it was 0.2; in [7], 0.196; in the experiment with Torsin-1A (Homo sapiens) [8], 0.384; with Torsin-1A (Homo sapiens) [9], 1.55; in experiment [10], 0.333. Also, the composite z-score in [12] was -0.0536. Also, the z-score in [2] is -5.61 (inactive); in [3], -0.378 (inactive); in experiment [4] it was 1.5 (inactive); in [5] it was -1.05 (inactive); in experiment [11], -0.133 (inactive); in [13], 2.14 (inactive). Besides, the z-score in experiment [14] is 0.825 (inactive); in experiment [15] it was -0.124 (inactive); in experiment [16] it was 1.21 (inactive); in [17], -0.311; in [18], -4.55 (inactive); in experiment [19], -0.707 (inactive). This molecule returned a z-score in experiment [20] of -0.848.
As to `COC(=O)[C@@]1(Cc2ccc(OC)cc2)[C@H]2c3cc(C(=O)N4CCCC4)n(Cc4ccc(Cl)c(C(F)(F)F)c4)c3C[C@H]2CN1C(=O)c1ccccc1`, the composite z-score was 0.344 in experiment [1]; 1.59 in experiment [6]; 0.728 in experiment [7]; 0.557 with Torsin-1A (Homo sapiens) [8]; 1.28 with Torsin-1A (Homo sapiens) [9]; -0.152 in [10]. This molecule had a composite z-score in experiment [12] of 1.19. Besides, the z-score is -3.32 (inactive) in experiment [2]; 0.237 (inactive) in [3]; 0.0143 (inactive) in experiment [4]; -0.218 (inactive) in [5]; -0.557 (inactive) in [11]; 1.24 (inactive) in experiment [13]. In addition, the z-score in experiment [14] was -0.382 (inactive); in experiment [15] it was -0.397 (inactive); in experiment [16], -1.17 (inactive); in [17], 2.85; in [18] it was 0.449 (inactive); in [19] it was 1.28 (inactive). Further, the z-score in [20] was -4.74.
Turning to `O=C1O[C@@H](c2ccccc2)[C@@H](c2ccccc2)N2[C@@H](c3ccc(OCCO)cc3)[C@]3(C(=O)Nc4ccc(C#CC5(O)CCCCCC5)cc43)[C@@H](C(=O)Nc3nc4ccccc4s3)[C@H]12`, the composite z-score in [1] is 0.41; in [6] it was 1.44; in experiment [7] it was 0.0945; with Torsin-1A (Homo sapiens) [8], 1.14; in the experiment with Torsin-1A (Homo sapiens) [9], 0.985; in experiment [10] it was 1.11. Moreover, the composite z-score in experiment [12] was -0.0061. The z-score is -1.6 (inactive) in experiment [2]; -0.213 (inactive) in [3]; 0.685 (inactive) in experiment [4]; -0.0048 (inactive) in [5]; 0.219 (inactive) in experiment [11]; 2.63 (inactive) in experiment [13]. The z-score was 1.76 (inactive) in experiment [14]; 0.626 (inactive) in experiment [15]; 1.96 (inactive) in experiment [16]; 0.693 in experiment [17]; 1.2 (inactive) in experiment [18]; -1.33 (inactive) in experiment [19]. The z-score in [20] came out at 0.52.
On to `O=C1[C@H]2C=C(I)[C@H](C[C@@H]2OCCCCCCO)[C@@]12CO2`, for which the composite z-score is -0.302 in experiment [1]; -0.324 in [6]; 0.255 in experiment [7]; 0.349 in the experiment with Torsin-1A (Homo sapiens) [8]; 0.541 with Torsin-1A (Homo sapiens) [9]; 1.07 in [10]. In experiment [12], this molecule yielded a composite z-score of 0.0834. Further, the z-score was 0.567 (inactive) in experiment [2]; -0.04 (inactive) in [3]; 1.21 (inactive) in [4]; 1.77 (inactive) in [5]; -1.02 (inactive) in experiment [11]; 5.11 (inactive) in experiment [13]. In addition, the z-score in experiment [14] was 0.713 (inactive); in [15] it was 0.487 (inactive); in experiment [16], 0.035 (inactive); in experiment [17] it was -0.251; in experiment [18], -0.212 (inactive); in experiment [19], 0.645 (inactive). The same molecule had a z-score in experiment [20] of -1.22.
